The target in assay [1] is Thyrotropin-releasing hormone receptor (Homo sapiens) (UniProt P34981). As to the kind of experiment: qHTS assay to identify small molecule agonists of the thyrotropin-releasing hormone receptor (TRHR) signaling pathway (AID 1346891; calls by dose curve; note: series mostly up to about 58 µM). Summed up:
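HEK293 cells expressing TRHR plated 18 h at 37 C/5% CO2, calcium dye-loaded 2 h at 37 C, then compound added (agonist mode); kinetic calcium fluorescence read 3 min at 1 s intervals; 15 concentrations in triplicate.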
(qHTS replaces the single test concentration by a dilution series.)

Assay [2] in a line: Human pregnane X receptor (PXR) small molecule agonists, qHTS cell viability counter screen (AID 1346977). Note: nearly all actives have a fitted effect of over 50% in size. The gist of the method: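 PXR-Luc HepG2 cells (2,000/well, 5% charcoal-stripped FBS) preincubated 5 hr, then exposed to compounds 24 hr at 37 C. Viability read in the same wells by CellTiter-Fluor fluorescence, reagent added at 23 hr, 1 hr incubation.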
Assay [3] in a line: Caspase-3/7 induction in HepG2 cells by small molecules, qHTS assay (AID 1346978). Note: nearly all actives have a fitted effect of over 15% in size. Summed up:
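Wild-type HepG2 cells (2,000/well) were settled 5 h at 37 C, 5% CO2, then exposed to compounds in DMSO for 17 h. Caspase-3/7 activity was read by luminescence 30 min after adding Caspase-Glo 3/7 reagent at room temperature.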

Assay [4] can be described thus: Caspase-3/7 induction in CHO-K1 cells by small molecules, qHTS cell viability counter screen (AID 1346979). Note: nearly all actives have a fitted effect of over 35% in size. Note: potency is the fitted concentration of half-maximal effect. Summed up: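 Wild-type CHO-K1 cells (1,500/well) treated with compound after 5 h plating; after 16 h at 37C, viability read as CellTiter-Fluor fluorescence following 1 h reagent incubation, in the same wells as the caspase read.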
Assay [5] can be described thus: Caspase-3/7 induction in CHO-K1 cells by small molecules, qHTS assay (AID 1346980). Note: nearly all actives have a fitted effect of over 15% in size. Summed up: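 Wild-type cells were seeded at 1,500 per well and settled 5 hr at 37 C, 5% CO2, then exposed to DMSO-dissolved compounds for 17 hr. Caspase-Glo 3/7 reagent was added, and luminescence was read after 30min at room temperature.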
Assay [6] deals with Nuclear receptor subfamily 1 group I member 2 (Homo sapiens) (UniProt O75469). Nature of the assay: Human pregnane X receptor (PXR) small molecule agonists, qHTS assay (AID 1346982). Note: nearly all actives have a fitted effect of over 35% in size. The gist of the method: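 Stable HepG2 line reporting PXR-mediated CYP3A4 expression via luciferase. Treatment: 24 hr with compounds in DMSO at 37 C. Detection: ONE-Glo luminescence.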
Sequence of Nuclear receptor subfamily 1 group I member 2 (Homo sapiens) (O75469 whole entry, looked up): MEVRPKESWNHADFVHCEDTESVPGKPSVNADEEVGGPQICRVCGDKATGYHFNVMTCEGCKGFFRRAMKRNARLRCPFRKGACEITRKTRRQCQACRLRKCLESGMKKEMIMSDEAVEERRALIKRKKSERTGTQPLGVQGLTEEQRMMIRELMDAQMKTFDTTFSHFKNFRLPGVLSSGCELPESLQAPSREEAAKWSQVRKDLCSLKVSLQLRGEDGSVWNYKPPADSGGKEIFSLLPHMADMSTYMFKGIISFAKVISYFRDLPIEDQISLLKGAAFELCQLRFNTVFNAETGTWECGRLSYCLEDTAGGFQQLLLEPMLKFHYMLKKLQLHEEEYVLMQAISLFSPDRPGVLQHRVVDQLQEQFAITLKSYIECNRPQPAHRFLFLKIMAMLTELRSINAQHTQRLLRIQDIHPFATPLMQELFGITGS
In assay [7] the target is Acetylcholinesterase (Homo sapiens) (UniProt P22303). Nature of the assay: Acetylcholinesterase (AChE) small molecule antagonists: enzyme-based qHTS assay (AID 1347397; calls by dose curve; note: nearly all actives have a fitted effect of over 55% in size; note: potency is the fitted concentration of half-maximal effect). The settings on record: Potency: AChE enzyme activity inhibition. Summed up: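 Tox21 library chemicals are tested in qHTS format against recombinant human AChE. The enzyme, dispensed at 50 mU/mL, sits with compound for 30 min at room temperature. A DTNB–acetylthiocholine cocktail follows, and colour is read after 10 min.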
Sequence of Acetylcholinesterase (Homo sapiens) (P22303 whole entry, looked up): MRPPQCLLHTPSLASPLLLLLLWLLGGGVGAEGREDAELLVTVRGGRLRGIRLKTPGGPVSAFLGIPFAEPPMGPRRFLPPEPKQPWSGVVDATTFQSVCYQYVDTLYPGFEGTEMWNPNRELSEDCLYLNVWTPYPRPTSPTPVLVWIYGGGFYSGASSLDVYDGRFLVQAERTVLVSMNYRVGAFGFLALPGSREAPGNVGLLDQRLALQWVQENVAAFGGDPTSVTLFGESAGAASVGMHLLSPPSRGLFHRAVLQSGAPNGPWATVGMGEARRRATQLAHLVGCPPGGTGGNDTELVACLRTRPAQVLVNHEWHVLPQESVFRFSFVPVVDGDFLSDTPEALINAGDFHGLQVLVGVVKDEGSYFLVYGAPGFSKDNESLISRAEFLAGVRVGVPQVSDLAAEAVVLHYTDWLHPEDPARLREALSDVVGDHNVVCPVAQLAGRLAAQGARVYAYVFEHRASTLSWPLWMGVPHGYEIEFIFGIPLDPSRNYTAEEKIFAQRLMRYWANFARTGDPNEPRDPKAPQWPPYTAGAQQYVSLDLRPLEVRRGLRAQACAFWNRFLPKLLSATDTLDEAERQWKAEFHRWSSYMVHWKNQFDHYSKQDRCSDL

For assay [8] the target is unchanged. Nature of the assay: Acetylcholinesterase (AChE) small molecule antagonists: fluorescence cell-based qHTS assay (AID 1347398; calls by dose curve; note: nearly all actives have a fitted effect of over 50% in size; note: potency is the fitted concentration of half-maximal effect). The settings on record: Potency: AChE activity. The gist of the method:
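Cellular AChE inhibition: SH-SY5Y cells treated with test chemical for 30 min at 37 C, then acetylthiocholine hydrolysis followed over 40 min at room temperature via thiocholine-reactive Thiolite Green fluorescence (490/520 nm).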

For assay [9] the target is unchanged. Nature of the assay: Acetylcholinesterase (AChE) small molecule antagonists: enzyme-based qHTS assay with human liver microsomes (AID 1347399; calls by dose curve; note: nearly all actives have a fitted effect of over 60% in size; note: potency is the fitted concentration of half-maximal effect). Particulars: Potency: qHTS inhibition. The gist of the method: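 Recombinant human AChE (50 mU/mL in the enzyme mix) and human liver microsomes (0.25 mg/mL final) were preincubated with compound and NADPH (0.25 mg/mL final) for 30 min at 37 C. Acetylthiocholine/DTNB was then added; thiocholine was read colorimetrically after 10 min at room temperature.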

The target of assay [10] is Cytochrome P450 2D6 (Homo sapiens) (UniProt P10635). As to the kind of experiment: Cytochrome P450 Family 2 Subfamily D Member 6 (CYP2D6) small molecule antagonists: luciferase reporter qHTS assay (AID 1671196). Note: series mostly up to about 120 µM; nearly all actives have a fitted effect of over 50% in size. Summed up: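 Chemicals tested for interference with CYP2D6 activity; proluciferin substrate, NADPH regeneration, 1 h at room temperature, luminescent detection.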
On the technique in general: A reporter such as luciferase makes a cellular process visible.

Assay [11] deals with Cytochrome P450 2C19 (Homo sapiens) (UniProt P33261). Nature of the assay: Cytochrome P450 Family 2 Subfamily C Member 19 (CYP2C19) small molecule antagonists: luciferase reporter qHTS assay (AID 1671197). Note: nearly all actives have a fitted effect of over 65% in size. Note: potency is the fitted concentration of half-maximal effect. Summed up: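 Enzyme-substrate mix with proluciferin substrate (P450-Glo CYP2C19 system) preincubated with compounds 10 min at room temperature; NADPH regeneration solution added, 37C for 1 h; detection reagent stops reaction, luminescence read after 20 min. Ketoconazole positive control.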
Sequence of Cytochrome P450 2C19 (Homo sapiens) (P33261 whole entry, looked up): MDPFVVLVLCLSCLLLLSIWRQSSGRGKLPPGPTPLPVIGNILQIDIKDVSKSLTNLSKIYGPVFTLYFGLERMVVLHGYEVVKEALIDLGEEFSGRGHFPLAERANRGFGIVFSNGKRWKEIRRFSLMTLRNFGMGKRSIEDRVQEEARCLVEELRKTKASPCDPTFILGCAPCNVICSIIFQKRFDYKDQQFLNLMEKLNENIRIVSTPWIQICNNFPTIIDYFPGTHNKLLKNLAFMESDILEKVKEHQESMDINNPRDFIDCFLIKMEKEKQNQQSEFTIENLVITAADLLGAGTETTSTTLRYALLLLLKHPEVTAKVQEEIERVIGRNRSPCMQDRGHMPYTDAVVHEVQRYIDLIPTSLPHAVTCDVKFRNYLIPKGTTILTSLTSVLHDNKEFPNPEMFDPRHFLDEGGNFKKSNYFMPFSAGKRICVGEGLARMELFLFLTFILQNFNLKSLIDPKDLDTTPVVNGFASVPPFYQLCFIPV

Assay [12] concerns the target Cytochrome P450 2C9 (Homo sapiens) (UniProt P11712). As to the kind of experiment: Cytochrome P450 Family 2 Subfamily C Member 9 (CYP2C9) small molecule antagonists: luciferase reporter qHTS assay (AID 1671198). Note: nearly all actives have a fitted effect of over 50% in size. Note: potency is the fitted concentration of half-maximal effect. Summed up: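 CYP2C9 activity was measured with a P450-Glo proluciferin substrate. Enzyme–substrate mix was held with compound for 10 min at room temperature, then NADPH regeneration solution was added for 1 h at 37C. Luciferin product was read as luminescence.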

For assay [13], the target named is Cytochrome P450 1A2 (Homo sapiens) (UniProt P05177). Nature of the assay: Cytochrome P450 Family 1 Subfamily A Member 2 (CYP1A2) small molecule antagonists: luciferase reporter qHTS assay (AID 1671199). Note: nearly all actives have a fitted effect of over 50% in size. Note: potency is the fitted concentration of half-maximal effect. Summed up:
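Read-out is luminescence from luciferin detection reagent (20 min) proportional to CYP1A2 activity; compounds in DMSO preincubated 10 min with enzyme and proluciferin substrate, then NADPH regeneration solution, 1 h, room temperature.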

Assay [14] deals with Voltage-gated inwardly rectifying potassium channel KCNH2 (Homo sapiens) (UniProt Q12809). As to the kind of experiment: Human Ether-a-go-go-Related Gene (hERG) channel small molecule antagonists: fluorescence cell-based qHTS assay (AID 1671200). Summed up:
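hERG-U2OS cells plated overnight at 37 C, loaded with FluxOR II dye 1 h at RT in dark; after 10 min, thallium stimulus added. Fluorescence (480/540 nm) read kinetically for 2 min at 1 s intervals.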

The target of assay [15] is Cytochrome P450 3A4 (Homo sapiens) (UniProt P08684). As to the kind of experiment: Cytochrome P450 Family 3 Subfamily A Member 4 (CYP3A4) small molecule antagonists: luciferase reporter qHTS assay (AID 1671201). The gist of the method:
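P450-Glo CYP3A4 luminescent assay: compounds preincubated 10 min at room temperature with enzyme and proluciferin substrate, NADPH regeneration added, 1 h room-temperature reaction, stopped with luciferin detection reagent; luminescence read after 20 min. Ketoconazole positive control.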

Assay [16] in a line: Caspase-3/7 induction in HepG2 cells by small molecules, qHTS cell viability counter screen (AID 1346981). Note: series mostly up to about 92 µM; nearly all actives have a fitted effect of over 30% in size. Summed up: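 Treatment of HepG2 cells with DMSO-delivered compounds ran 16 hr at 37 C following a 5-hr pre-incubation of 2,000 cells/well. CellTiter-Fluor fluorescence, read after 1 hr, served as the viability measure in a qHTS format.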
The target in assay [17] is Nuclear receptor subfamily 1 group I member 2 (Rattus norvegicus) (UniProt Q9R1A7). Nature of the assay: Rat pregnane X receptor (rPXR) activation by small molecules, qHTS assay (AID 1346983). Note: nearly all actives have a fitted effect of over 20% in size. Particulars: rPXR luciferase reporter cells, One-Glo luminescence, 24 h; max activation: stronger effect = higher value. Summed up: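 Cell-based rPXR luciferase reporter assay, 2,000 cells per well, rested 5hr at 37 C before compound addition in DMSO, then 24 hr at 37 C. One-Glo reagent was added and luminescence read after 30 min at room temperature.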

Assay [18] concerns the target Nuclear receptor subfamily 1 group I member 2 (Homo sapiens) (UniProt O75469). Nature of the assay: CYP3A4 induction through human pregnane X receptor (PXR) by small molecules, qHTS assay (AID 1346984). Note: nearly all actives have a fitted effect of over 40% in size. The gist of the method: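 After 24 h at 37C with compound, DPX-2 cells (HepG2, co-transfected PXR response element and CYP3A4 promoter-luciferase) got 3uM final P450-Glo Luciferin-IPA for 3 h; One-Glo luminescence followed.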

Assay [19] has the same target. As to the kind of experiment: Human pregnane X receptor (PXR) activation by small molecules, qHTS assay (AID 1346985). Note: nearly all actives have a fitted effect of over 40% in size. Summed up: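 DPX-2 cells (HepG2 co-transfected with a PXR response element and a CYP3A4-promoter luciferase construct) were seeded at 2,000 per well, rested 5 hr at 37C, then exposed to DMSO-dissolved compounds for 24 hr. Activation was read as luciferase luminescence.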

Assay [20] has as its target Acetylcholinesterase (Homo sapiens) (UniProt P22303). Nature of the assay: Acetylcholinesterase (AChE) small molecule antagonists: colormetric cell-based qHTS assay (AID 1347395; calls by dose curve; note: nearly all actives have a fitted effect of over 30% in size). Summed up:
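SH-SY5Y cells attached overnight, exposed to compound 30 min at 37 C, then given DTNB/acetylthiocholine; after 90 min at 37 C, colorimetric thiocholine read gives cellular AChE activity.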

Several values for one entry are separate records, joined by “and”; a condition that tells them apart may be missing. Equal entries are not always repeated. Inconclusive results are not listed. Some structures have more than one record in an assay (separate samples or runs), and their calls can disagree. Activity calls are given as the source filed them. Unless noted, calls come from the whole dose curve; as a rule, active = well fitted curve in the direction sought with a large enough effect in the repeat runs; inconclusive = weak or mixed curves; inactive = no such curve, though single readings can be large; an effect the other way counts as inactive or inconclusive.
% is set by controls: 0 for no effect and ±100 for the full control effect.

Sequence of Thyrotropin-releasing hormone receptor (Homo sapiens) (P34981 whole entry, looked up): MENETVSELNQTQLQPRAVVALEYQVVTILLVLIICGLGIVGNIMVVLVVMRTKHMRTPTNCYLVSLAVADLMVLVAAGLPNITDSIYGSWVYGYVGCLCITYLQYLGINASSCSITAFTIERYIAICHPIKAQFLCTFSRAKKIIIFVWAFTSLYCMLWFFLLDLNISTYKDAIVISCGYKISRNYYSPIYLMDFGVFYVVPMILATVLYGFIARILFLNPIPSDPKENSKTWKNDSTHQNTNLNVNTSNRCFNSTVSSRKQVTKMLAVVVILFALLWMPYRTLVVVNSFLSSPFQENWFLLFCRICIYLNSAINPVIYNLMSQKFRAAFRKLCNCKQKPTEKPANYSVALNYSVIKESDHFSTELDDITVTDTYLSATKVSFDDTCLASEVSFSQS
Sequence of Cytochrome P450 1A2 (Homo sapiens) (P05177 whole entry, looked up): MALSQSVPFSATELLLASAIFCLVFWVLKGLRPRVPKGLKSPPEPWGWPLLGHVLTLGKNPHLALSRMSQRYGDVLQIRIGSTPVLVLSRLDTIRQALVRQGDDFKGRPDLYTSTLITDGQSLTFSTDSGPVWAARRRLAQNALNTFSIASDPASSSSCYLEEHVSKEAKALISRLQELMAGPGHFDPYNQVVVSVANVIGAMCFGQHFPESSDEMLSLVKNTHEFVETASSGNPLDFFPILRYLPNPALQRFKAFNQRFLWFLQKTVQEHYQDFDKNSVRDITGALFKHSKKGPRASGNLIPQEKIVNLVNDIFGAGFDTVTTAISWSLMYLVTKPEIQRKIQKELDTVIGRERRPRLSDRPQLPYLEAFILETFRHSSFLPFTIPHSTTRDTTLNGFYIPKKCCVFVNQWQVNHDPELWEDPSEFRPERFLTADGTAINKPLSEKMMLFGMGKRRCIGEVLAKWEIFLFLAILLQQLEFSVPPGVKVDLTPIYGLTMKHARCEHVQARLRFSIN
Sequence of Voltage-gated inwardly rectifying potassium channel KCNH2 (Homo sapiens) (Q12809 whole entry, looked up): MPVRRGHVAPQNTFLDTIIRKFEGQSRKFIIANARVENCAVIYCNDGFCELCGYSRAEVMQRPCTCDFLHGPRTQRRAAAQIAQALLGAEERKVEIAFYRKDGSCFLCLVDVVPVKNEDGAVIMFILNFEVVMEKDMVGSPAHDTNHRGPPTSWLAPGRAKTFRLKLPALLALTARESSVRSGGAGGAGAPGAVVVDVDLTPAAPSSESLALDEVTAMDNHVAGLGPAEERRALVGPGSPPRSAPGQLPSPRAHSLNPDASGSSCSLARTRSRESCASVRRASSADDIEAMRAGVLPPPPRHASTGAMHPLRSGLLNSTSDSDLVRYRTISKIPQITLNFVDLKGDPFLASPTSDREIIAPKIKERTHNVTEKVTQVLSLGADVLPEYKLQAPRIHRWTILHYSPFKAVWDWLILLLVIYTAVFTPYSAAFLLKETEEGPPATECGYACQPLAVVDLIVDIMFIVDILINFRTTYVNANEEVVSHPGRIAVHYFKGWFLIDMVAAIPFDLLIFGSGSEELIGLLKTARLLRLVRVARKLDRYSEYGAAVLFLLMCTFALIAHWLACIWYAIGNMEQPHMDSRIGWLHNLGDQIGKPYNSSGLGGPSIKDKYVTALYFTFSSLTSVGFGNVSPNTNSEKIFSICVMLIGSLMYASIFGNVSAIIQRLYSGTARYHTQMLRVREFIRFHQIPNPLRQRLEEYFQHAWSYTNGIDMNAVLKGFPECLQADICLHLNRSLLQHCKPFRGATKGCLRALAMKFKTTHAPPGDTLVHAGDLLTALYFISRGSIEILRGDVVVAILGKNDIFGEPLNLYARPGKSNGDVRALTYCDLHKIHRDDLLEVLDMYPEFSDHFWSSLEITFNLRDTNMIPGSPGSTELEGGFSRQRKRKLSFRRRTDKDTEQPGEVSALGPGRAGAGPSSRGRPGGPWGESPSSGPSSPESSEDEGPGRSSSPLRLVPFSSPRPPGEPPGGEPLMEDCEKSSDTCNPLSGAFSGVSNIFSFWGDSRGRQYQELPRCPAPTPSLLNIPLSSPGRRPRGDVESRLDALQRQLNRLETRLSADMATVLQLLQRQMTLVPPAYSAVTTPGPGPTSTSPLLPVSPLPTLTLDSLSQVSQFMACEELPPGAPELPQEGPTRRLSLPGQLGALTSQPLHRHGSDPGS
Sequence of Cytochrome P450 2C9 (Homo sapiens) (P11712 whole entry, looked up): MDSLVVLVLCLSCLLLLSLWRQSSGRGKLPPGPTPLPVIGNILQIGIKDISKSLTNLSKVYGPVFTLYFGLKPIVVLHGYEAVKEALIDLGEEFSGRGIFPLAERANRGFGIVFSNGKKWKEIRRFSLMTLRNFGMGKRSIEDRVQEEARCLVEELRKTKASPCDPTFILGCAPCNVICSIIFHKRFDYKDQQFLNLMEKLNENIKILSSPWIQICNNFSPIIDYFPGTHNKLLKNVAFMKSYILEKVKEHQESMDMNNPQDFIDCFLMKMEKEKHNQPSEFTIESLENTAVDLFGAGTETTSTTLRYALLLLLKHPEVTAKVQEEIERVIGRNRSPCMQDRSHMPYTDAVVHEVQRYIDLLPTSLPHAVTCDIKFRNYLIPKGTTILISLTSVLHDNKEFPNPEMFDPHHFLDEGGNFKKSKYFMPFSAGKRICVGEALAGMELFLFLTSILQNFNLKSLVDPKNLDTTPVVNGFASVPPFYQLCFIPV
Sequence of Cytochrome P450 3A4 (Homo sapiens) (P08684 whole entry, looked up): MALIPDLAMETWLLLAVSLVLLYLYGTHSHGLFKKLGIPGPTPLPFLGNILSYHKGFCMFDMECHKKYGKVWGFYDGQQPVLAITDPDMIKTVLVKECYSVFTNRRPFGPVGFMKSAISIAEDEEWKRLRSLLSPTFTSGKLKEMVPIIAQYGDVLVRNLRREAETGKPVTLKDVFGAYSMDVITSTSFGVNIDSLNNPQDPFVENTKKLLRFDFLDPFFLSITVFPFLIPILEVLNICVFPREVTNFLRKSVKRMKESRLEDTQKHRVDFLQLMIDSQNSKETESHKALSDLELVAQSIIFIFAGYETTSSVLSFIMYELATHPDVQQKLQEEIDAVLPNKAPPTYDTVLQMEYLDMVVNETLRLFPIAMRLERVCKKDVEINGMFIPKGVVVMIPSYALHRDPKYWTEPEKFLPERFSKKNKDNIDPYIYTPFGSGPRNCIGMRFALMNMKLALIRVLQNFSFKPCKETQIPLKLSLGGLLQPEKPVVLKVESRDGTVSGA

For `CNC(=O)O/N=C/C(C)(C)S(C)=O` (stereo not given), the compound was called inactive in [1], in assay [3] and in assay [5]. The Potency entry in [2], in assay [6], in assay [10], in [11], in assay [12] and in assay [13] was “inactive” throughout. For the same compound, the Potency entry in assay [14] and in [15] was “inactive” each time. Also, the Potency in assay [4] was 49.2 µM (active) and inactive; in [7], 572 nM (active) and 316 nM (active); in [8], 57.2 nM (active) and 35.4 nM (active); in assay [9], 2.87 µM (active) and 2.51 µM (active).

In the case of `OC[C@@H](O)[C@H]1O[C@@H]2O[C@H](C(Cl)(Cl)Cl)O[C@@H]2[C@H]1O`, the outcome in assay [1] and in assay [3] was inactive. Further, the Potency entry in [2], in assay [4], in assay [16], in assay [6], in [18] and in assay [19] was “inactive” in each case. The Potency entry in assay [20], in assay [7], in assay [8], in assay [9], in assay [10] and in assay [12] was “inactive” each time. Further, the Potency entry in assay [13], in assay [14] and in assay [15] was “inactive” throughout. Besides, the max activation in assay [17] was -1.13% (inactive). For the same compound, the Potency in assay [11] is 35.5 µM (active) and inactive.

Turning to `CCCOC(=O)c1ccccc1C(=O)OCCC`, the compound was classed as inactive in assay [1] and in assay [3]. For the same compound, the Potency entry in assay [2], in [4], in assay [16], in assay [6], in [20] and in [7] was “inactive” each time. Further, the Potency result in assay [8], in assay [9], in assay [10], in assay [14] and in assay [15] was “inactive” throughout. Besides, the Potency in assay [11] was 8.09 µM (active) and 8.94 µM (active); in [12] it was 32.2 µM (active) and 35.6 µM (active); in assay [13] it was 2.03 µM (active) and 3.17 µM (active).

`Sc1ccccc1`: the call in [1] and in assay [3] was inactive. Further, the Potency entry in [2], in assay [4], in assay [16], in assay [6], in assay [20] and in assay [7] was “inactive” throughout. Moreover, the Potency entry in assay [8], in assay [9], in [10], in [14] and in assay [15] was “inactive” in each case. For the same compound, the Potency in assay [11] was 18.1 µM (active) and 40.1 µM (active); in assay [12], 32.2 µM (active) and 31.9 µM (active) and 56.4 µM (active).

Regarding `C=CC#N`, the compound was classed as inactive in assay [1] and in [3]. Besides, the Potency entry in assay [2], in assay [4], in [16], in assay [6], in [7] and in assay [8] was “inactive” throughout. Also, the Potency entry in [9], in assay [10], in [11], in [12], in [13] and in assay [14] was “inactive” each time. The Potency result in [15] was “inactive”.

For the compound `CC(C)c1cccc(C(C)C)c1O`, the call in [1], in [3] and in [5] was inactive. For the same compound, the Potency entry in assay [2], in assay [4], in assay [16], in [7], in assay [8] and in [9] was “inactive” throughout. Also, the Potency result in assay [14] is “inactive”.

Source of the values: PubChem BioAssay (Tox21).
